Compound activity deposited in PubChem BioAssay by National Center for Advancing Translational Sciences (NCATS).
In the library only some 2.6% were active in any assay of this set; here they are far more common.
Cruzain noTriton – inhibitors of Trypanosoma cruzi cruzain without detergent | purified cruzain, Z-FR-AMC fluorescence, no detergent | AID 1476 | P25779 | 2.3% of 200,000 active | Potency, µM, without a hit: max response, negative = inhibition, usual class: inhibitors;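 further: plate controls were enzyme without inhibitor for no effect and buffer without enzyme for full effect; nearly all actives have a fitted effect of over 40% in size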
Target sequence (P25779 123-467 limits assumed): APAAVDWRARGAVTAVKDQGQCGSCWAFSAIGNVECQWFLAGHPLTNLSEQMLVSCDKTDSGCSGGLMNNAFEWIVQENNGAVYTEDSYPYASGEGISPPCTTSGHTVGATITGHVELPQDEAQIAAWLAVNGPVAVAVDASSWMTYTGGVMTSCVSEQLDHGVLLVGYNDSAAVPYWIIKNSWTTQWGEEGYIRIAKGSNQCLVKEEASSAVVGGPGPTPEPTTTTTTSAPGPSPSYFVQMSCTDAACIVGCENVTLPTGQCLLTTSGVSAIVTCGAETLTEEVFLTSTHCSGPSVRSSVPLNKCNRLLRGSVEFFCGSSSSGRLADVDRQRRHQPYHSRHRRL
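Detergent-free condition (0.00005% Triton X-100) in acetate buffer pH 5.5 with DTT. 1.5 nM enzyme and compound were pre-mixed 15 min, then 2 uM Z-FR-AMC substrate added; reaction progress from fluorescence change between first and third reads (60 s).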
Cruzain inh Det – cruzain (T. cruzi) inhibition with detergent; P25779; purified cruzain, Z-FR-AMC fluorescence, 0.01% Triton; Potency, µM, for inactives: max response, negative = inhibition, most hits filed as inhibitors; 0.43% of 200,000 active;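 further: plate controls were neutral wells for no effect and buffer without enzyme for full effect; nearly all actives have a fitted effect of over 40% in size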
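Compounds were screened in titration against cruzain (1.5 nM) with 0.01% Triton X-100 to counter colloidal aggregation. Activity was the AMC fluorescence increase over 60 s after adding 2 uM Z-FR-AMC at pH 5.5.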
* marks the source's active call; other numbers are inactive results; ? = inconclusive. The call rests on the fitted dose curve; in most records, active means well fitted curve in the direction sought with a large enough effect; inconclusive means small, poorly fitted or top-dose-only effect, or another doubt; inactive means no such curve, though single readings can be large; an effect the other way counts as inactive or inconclusive. Potency means the concentration at half of the fitted maximal effect.

SMILES	Cruzain noTriton	Cruzain inh Det
CN(C)Cc1nc2ccccc2c(=O)n1Cc1nc(C(C)(C)C)cs1	20.2%	-2.8%
COc1ccccc1C(=O)Nc1ccc(Oc2ncnc3sc(-c4ccccc4)cc23)cc1	6.31µM*	2.0%
N#C/C(=C/c1cn(Cc2ccccc2Cl)c2ccccc12)C(=O)Nc1cccc(Cl)c1	3.16µM*	-1.6%
Cc1c(Cc2ccccc2)sc(NC(=O)/C=C/c2cccc3ccccc23)c1C(N)=O	5.01µM*	-5.0%
CN(c1ccccc1)S(=O)(=O)c1ccc(NC(=S)NC(=O)c2ccccc2)cc1	?	1.8%
CCc1cccc(C)c1NC(=O)COC(=O)c1c2c(nc3ccccc13)/C(=C\c1cccs1)CCC2	7.94µM*	0.3%
COC(=O)CSc1nnc(CNc2ccc(OC)cc2)n1C	-2.2%	1.8%
CCCNC(=O)C(NS(=O)(=O)c1cccc2nsnc12)c1ccccc1 (stereo not given)	-2.2%	6.5%
O=C(CSc1nnc(-c2ccccc2)o1)n1c2c(c3ccccc31)CCCC2	25.1µM*	-0.1%
Clc1ccc2[nH]c3c(NCC4CCCO4)ncnc3c2c1 (stereo not given)	20µM*	?
O=C(O)CSc1ncccc1C(=O)O	2.1%	-2.5%
CC(=O)Nc1ccc(Cl)c(C(N)=O)c1	4.9%	-1.2%
OC[C@@H]1[C@@H](c2ccccc2)C(c2ccc(F)cc2)=NN1c1ccccc1	?	-9.6%
N=c1oc2cc(O)ccc2cc1C(=O)Nc1nc2ccccc2s1	20µM*	12.6µM*
COc1ccc(N(CC(O)Cn2c3ccccc3c3ccccc32)S(=O)(=O)c2ccccc2)cc1 (stereo not given)	15.8µM*	33.0%
O=S1(=O)CCN(Cc2cccc(Cl)c2)CC1	-5.7%	0.4%
O=C(Cc1ccc(Cl)cc1)Nc1ccc2oc(-c3ccncc3)nc2c1	6.0%	-1.1%
Cc1ccc(/C=C/c2onc(C)c2S(=O)(=O)N2CCC(C(=O)N3CCOc4ccccc43)CC2)cc1	-28.3%	-3.0%
COc1ccc(S(=O)(=O)N(CC(=O)Nc2ccc(C)cc2)c2ccc(C)cc2)cc1OC	-3.3%	0.6%
CC(C)NC(=O)CN1C(=O)NC(CCc2ccccc2)C1=O (stereo not given)	-0.2%	2.9%
O=c1c(N2CCN(c3cccc(C(F)(F)F)c3)CC2)csc2ccc(Cl)cc12	5.5%	-7.5%
O=c1c2ccccc2nc(SCc2ccc([N+](=O)[O-])cc2)n1CCCO	?	-9.9%
Cn1c(SCC(=O)c2ccccc2)nnc1-c1cnccn1	4.8%	3.9%
Cc1ccc(C2=Nc3ccccc3N=C(c3ccco3)C2)c(O)c1	-3.9%	-0.8%
CN1CCN(Cc2cc(=O)oc3ccc(Cl)cc23)CC1	-3.5%	0.4%
SMILES	Cruzain noTriton	Cruzain inh Det
O=S(=O)(O)c1nc2ccccc2n1Cc1ccccc1	-5.8%	1.7%
FCCCOc1ccc(/C=N/OCc2c(Cl)cccc2Cl)cc1	-29.5%	-1.6%
c1ccc(CNc2ccc(CNc3ncn[nH]3)cc2)cc1	9.5%	0.0%
COc1ccc(CCNc2nc(N3CCOCC3)nc(N3CCOCC3)n2)cc1OC	1.5%	4.7%
O=C(N/N=C/c1cn(-c2ccccc2)nc1-c1cc2ccccc2o1)c1ccncc1	24.0%	-10.6%
Cc1cccc(N2C(=O)NC(=O)/C(=C\c3cccn3-c3ccc(Cl)cc3)C2=O)c1	-29.1%	-1.9%
CCC1CN(C(=O)C2CCN(S(=O)(=O)c3c(C)noc3/C=C/c3ccccc3F)CC2)c2cc(C)ccc2O1 (stereo not given)	?	-4.1%
COc1cc(OC)cc(C(=O)Oc2ccc(/C=N/Nc3nc4ccccc4s3)cc2OC)c1	12.6µM*	-6.6%
N#C/C(C(=O)NCCc1ccccc1)=C1/N=C(NC(=O)c2cccs2)c2ccccc21	3.98µM*	-6.2%
O=C(CSc1nnc(-c2ccc(Cl)cc2)c(-c2ccc(Cl)cc2)n1)NC1CCCC1	-9.3%	-7.8%
O=C(O)CCNS(=O)(=O)c1ccccc1	2.4%	6.7%
O=C1C(Nc2ccccc2)=C(N2CCCCC2)C(=O)c2ccccc21	-21.9%	-12.3%
O=S(=O)(c1ccc(N2CCC(c3ccc(Cl)cc3)=N2)cc1)N(CCO)CCO	?	4.3%
COc1ccccc1/C=C(/CC(=O)NCc1ccc(F)cc1)c1nc2ccccc2s1	15.8µM*	-7.5%
CCCCC(C=O)NC(=O)C(CC(C)C)NC(=O)OCc1ccccc1 (stereo not given)	0.0025µM*	0.002µM*
O=[N+]([O-])c1cc2c(cc1/C=N/Nc1nc(N3CCCC3)nc(N3CCCC3)n1)OCO2	14.2%	-11.8%
O=C(Nc1ccccc1)Nc1nnc(/C=C/c2ccccc2Cl)s1	25.1µM*	-4.1%
Cc1ccc(NC(=O)c2oc3ccc(S(=O)(=O)N4CCCCC4)cc3c2C)cc1C	5.7%	1.8%
CCCOc1ccc(/C=C/C(=O)Nc2ccc([N+](=O)[O-])cc2C)cc1OC	5.9%	7.6%
CN(CCOc1ccc(-c2ccn(S(=O)(=O)c3c(Cl)cccc3Cl)n2)cc1)c1ccccn1	?	6.4%
Cc1cc(C)nc(Nc2nc3ccccc3[nH]2)n1	-20.4%	-21.4%
COC(=O)c1ccc(NC(=S)NC(=O)c2cc(-c3ccccc3)nc3ccccc23)cc1	10µM*	-1.9%
CS(=O)(=O)c1ccc(Sc2nc3ccccc3s2)c([N+](=O)[O-])c1	-21.2%	-3.8%
OC[C@@H]1[C@@H](c2ccc(Cl)cc2)C(c2ccc(F)cc2)=NN1c1ccccc1	25.1µM*	0.2%
CCC(C)C(=O)Nc1nc(C)c(-c2csc(Nc3cc(Cl)ccc3OC)n2)s1 (stereo not given)	-15.7%	1.4%
SMILES	Cruzain noTriton	Cruzain inh Det
Cc1sc(N/N=C/c2cccnc2)nc1-c1ccc(Cl)cc1	15.8µM*	-6.5%
COc1ccccc1/C=C(/CC(=O)NCc1ccccc1)c1nc2ccccc2s1	?	-4.3%
Cc1ccc(N(CC(O)Cn2c3ccccc3c3ccccc32)S(=O)(=O)c2ccc(F)cc2)cc1 (stereo not given)	8.2%	11.4%
CCN(CC)C(=O)C1=C(C)Nc2nc3ccccc3n2C1c1ccc(Cl)cc1 (stereo not given)	0.9%	-3.7%
COc1ccccc1NC(=O)c1ccc2nc(-c3ccccc3)c(-c3ccccc3)nc2c1	31.6µM*	5.0%
CN1CCN(C2CC(=O)N(Cc3ccc(N4CCCC4=O)cc3)C2=O)CC1 (stereo not given)	-9.0%	0.4%
O=[N+]([O-])c1ccc(C2Nc3cccc4cccc(c34)N2)cc1	?	-0.8%
Cc1cccc(C(=O)N(NC(=O)Oc2ccccc2)C(C)(C)C)c1	0.4%	-1.9%
Cc1ccc(C(c2nnnn2C2CCCC2)N2CCc3ccccc32)cc1 (stereo not given)	31.6µM*	-6.0%
CC(C)C(NS(=O)(=O)c1cccs1)C(=O)NCCN1CCN(c2ccccc2)CC1 (stereo not given)	25.1µM*	20µM*
COc1ccc(C2CC(c3ccccc3)=NN2C(=O)COC(=O)c2ccc(Cl)nc2)cc1 (stereo not given)	-27.6%	-4.9%
Nc1nnnn1/N=C/c1ccccc1OCc1ccc(Cl)cc1	-28.3%	-4.6%
